PubChem BioAssay (NCI)
The panel holds about 83,000 compounds, 20% with a hit somewhere; the sample as a whole holds those more often.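 Activity criterion: percent growth below 10, measured after cells in 96-well plates were exposed to a single compound concentration for 48 hours.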 Values without a mark were called inactive. The source made the active and inactive calls.

System: RXF 393 renal
Assay: NCI-60 one-dose screen, 48 h (100 = growth as untreated, 0 = no growth, -100 = all killed)
Conditions: 10 µM unless noted

Row | SMILES | growth
1 | C/C(=N\NC(N)=O)c1c(O)sc(=O)[nH]c1=O | 107%
2 | OC1CCN(CCCOc2c3ccc(Cl)cc3nc3c2oc2ccccc23)CC1 | -74.3% (active)
3 | NS(=O)(=O)c1ccc(Nc2nc(Nc3ccccc3)nc(-n3nc(-c4ccccc4)cc3-c3ccccc3)n2)cc1 | 22.8%
4 | COc1cc(OC)c(C2C(Cl)C(=O)N2Nc2ncnc3ccccc23)cc1OC (centres undefined) | 112%
5 | CN(C)CCCOc1c2ccc(Cl)cc2nc2c1oc1ccc(Cl)cc12 | -86.6% (active)
6 | Cc1[nH]nc2ncc(C#Cc3cncc(C(=O)Nc4ccc(CN5CCN(C)CC5)c(C(F)(F)F)c4)c3)cc12 | -12.8% (active)
7 | CC1=C(C)C(=O)C(Nc2cccc(C(F)(F)F)c2)=C(Cl)C1=O | 97.8%
8 | Cn1cc(-c2cc(N)n3nc(-c4cn(C)c5ccc(Br)cc45)cc3n2)c2cc(Br)ccc21 | 147%
9 | O=c1[nH]c2ccc(Cl)cc2cc1CSc1ccccc1Nc1nccc(-c2ccc(Cl)cc2)n1 | 84.7%
10 | COc1ccc(-c2nc3ccc(-c4nnc(SCC(=O)Nc5ccc(C(=O)/C=C/c6ccccc6)cc5)o4)cc3[nH]2)cc1OC | 110%
11 | N#Cc1nc(-c2ccccc2)oc1S(=O)(=O)N1CCN(CCc2ccccn2)CC1 | -54.7% (active)
12 | CN1CCN(Cc2ccc(NC(=O)c3cncc(C#Cc4cnc5[nH]ncc5c4)c3)cc2C(F)(F)F)CC1 | -2.95% (active)
13 | COc1cc(/C=C/C(=O)c2ccc(F)cc2)ccc1Oc1nc(NCCO)nc(N2CCOCC2)n1 | 108%
14 | Clc1ccc2c(OCCCN3CCOCC3)c3oc4ccccc4c3nc2c1 | 26.7%
15 | O=C(c1ccc(O)cc1)C1[C@H](c2ccc(Cl)cc2)[C@@H](c2ccccc2)NC12C(=O)Nc1ccc(Cl)cc12 (some centres undefined) | 27.7%
16 | Nc1cc(-c2c[nH]c3ccccc23)nc2cc(-c3c[nH]c4ccccc34)nn12 | 38.2%
17 | Oc1c(Cl)cc(Cl)c2ccc(CN3CCCCC3)nc12 | 78.2%
18 | CN(C)CCCOc1c2ccc(Cl)cc2nc2c1oc1ccccc12 | -66% (active)
19 | CS(=O)(=O)c1ccc(-c2nc3ccccn3c2/C=N/Nc2nc(-c3ccc(Br)cc3)cs2)cc1 | 99.7%
20 | C=CCn1c(SCC(=O)c2ccc(Br)cc2)nnc1-c1c[nH]c2ccccc12 | 113%
21 | COc1cc(/C=C/C(=O)c2ccccc2)ccc1Oc1nc(NCCO)nc(N2CCOCC2)n1 | 105%
22 | COC1CCN(Cc2ccc3c(NNC(=O)c4cnccn4)nc4cc(F)ccc4n23)C1 (centres undefined) | 37.9%
23 | CC(C)NC(=O)c1cc(-c2ccc(NC(=O)Nc3ccc(N4CCOCC4)c(C(F)(F)F)c3)cc2)nc2cccnc12 | -9.17% (active)
24 | O=C(N/N=C/c1ccco1)c1[nH]c2ccc(Br)cc2c1-c1ccccc1 | 62.2%
25 | O=C(CSc1nccc(=O)[nH]1)Nc1ccc(-c2nc3ccccc3[nH]2)cc1 | 128%

System: SF-268 CNS
Assay: as above
Conditions: 10 µM unless noted

Row | SMILES | growth
26 | CCN1CCN(/C(=N\c2sc(-c3ccccc3)nc2-c2ccccc2)c2ccccc2)CC1 | 89.2%
27 | CCCCN1C(=O)/C(=c2\sc3n(c2=O)C2C(NN=3)N(CC)C(=O)N2CC)c2cc(Cl)ccc21 (centres undefined) | 75.4%
28 | O=C1C2=C(C(=O)c3c(O)cccc31)C(c1ccco1)c1sc(=O)[nH]c1S2 (centres undefined) | 50.7%
29 | COc1cc(/C=C/C(=O)c2ccc(C(F)(F)F)cc2)ccc1Oc1nc(NCCO)nc(N2CCOCC2)n1 | 87.3%
30 | OC1CCN(CCCOc2c3ccc(Cl)cc3nc3c2oc2ccc(Cl)cc23)CC1 | 27.4%
31 | Nc1c(C(=O)Nc2ccc(Cl)cc2)sc2nc(-c3cnccn3)cc(-c3cccs3)c12 | 47.2%
32 | O=C(N/N=C/c1ccc([N+](=O)[O-])o1)c1[nH]c2ccc(Br)cc2c1-c1ccccc1 | 24.8%
33 | Cc1ccc(-c2nc(C(Cl)Cl)nc3cc(-c4ccccc4)nn23)cc1 | 23.9%
34 | CCOC(=O)c1c(NC(=O)c2cccc(C(F)(F)F)c2)sc2cc(O)ccc12 | 96.9%
35 | OC1CCN(CCCOc2c3ccccc3nc3c2oc2ccccc23)CC1 | 2.44% (active)
36 | COc1ccc(C(=O)/C=C/c2ccc(OCc3ccc(Cl)cc3)c(OC)c2)cc1OC | 78.7%
37 | CN(C)CCCNc1c2ccccc2nc2c1oc1ccc(Cl)cc12 | 40.9%
38 | COc1ccc(NC2=CC(=O)C(C)=C(C)C2=O)cc1 | 101%
39 | COc1ccc(-n2c(SCC(=O)Nc3ccc(-c4nc5ccccc5[nH]4)cc3)nc3ccccc3c2=O)cc1 | 42.6%
40 | C/C(=N\NC(N)=O)c1c(O)sc(=O)[nH]c1=O | 104%
41 | OC1CCN(CCCOc2c3ccc(Cl)cc3nc3c2oc2ccccc23)CC1 | 4.41% (active)
42 | NS(=O)(=O)c1ccc(Nc2nc(Nc3ccccc3)nc(-n3nc(-c4ccccc4)cc3-c3ccccc3)n2)cc1 | 37.8%
43 | COc1cc(OC)c(C2C(Cl)C(=O)N2Nc2ncnc3ccccc23)cc1OC (centres undefined) | 99.2%
44 | CN(C)CCCOc1c2ccc(Cl)cc2nc2c1oc1ccc(Cl)cc12 | 25.9%
45 | Cc1[nH]nc2ncc(C#Cc3cncc(C(=O)Nc4ccc(CN5CCN(C)CC5)c(C(F)(F)F)c4)c3)cc12 | 21.2%

Row | SMILES | growth
46 | CC1=C(C)C(=O)C(Nc2cccc(C(F)(F)F)c2)=C(Cl)C1=O | 94.3%
47 | Cn1cc(-c2cc(N)n3nc(-c4cn(C)c5ccc(Br)cc45)cc3n2)c2cc(Br)ccc21 | 82.5%
48 | O=c1[nH]c2ccc(Cl)cc2cc1CSc1ccccc1Nc1nccc(-c2ccc(Cl)cc2)n1 | 81.5%
49 | COc1ccc(-c2nc3ccc(-c4nnc(SCC(=O)Nc5ccc(C(=O)/C=C/c6ccccc6)cc5)o4)cc3[nH]2)cc1OC | 106%
50 | N#Cc1nc(-c2ccccc2)oc1S(=O)(=O)N1CCN(CCc2ccccn2)CC1 | 109%
51 | CN1CCN(Cc2ccc(NC(=O)c3cncc(C#Cc4cnc5[nH]ncc5c4)c3)cc2C(F)(F)F)CC1 | 37.7%
52 | COc1cc(/C=C/C(=O)c2ccc(F)cc2)ccc1Oc1nc(NCCO)nc(N2CCOCC2)n1 | 81%
53 | Clc1ccc2c(OCCCN3CCOCC3)c3oc4ccccc4c3nc2c1 | 38.3%
54 | O=C(c1ccc(O)cc1)C1[C@H](c2ccc(Cl)cc2)[C@@H](c2ccccc2)NC12C(=O)Nc1ccc(Cl)cc12 (some centres undefined) | 37.7%
55 | Nc1cc(-c2c[nH]c3ccccc23)nc2cc(-c3c[nH]c4ccccc34)nn12 | 75.2%
56 | Oc1c(Cl)cc(Cl)c2ccc(CN3CCCCC3)nc12 | 41.9%
57 | CN(C)CCCOc1c2ccc(Cl)cc2nc2c1oc1ccccc12 | -9.41% (active)
58 | CS(=O)(=O)c1ccc(-c2nc3ccccn3c2/C=N/Nc2nc(-c3ccc(Br)cc3)cs2)cc1 | 108%
59 | C=CCn1c(SCC(=O)c2ccc(Br)cc2)nnc1-c1c[nH]c2ccccc12 | 102%
60 | COc1cc(/C=C/C(=O)c2ccccc2)ccc1Oc1nc(NCCO)nc(N2CCOCC2)n1 | 103%
61 | COC1CCN(Cc2ccc3c(NNC(=O)c4cnccn4)nc4cc(F)ccc4n23)C1 (centres undefined) | 35.8%
62 | CC(C)NC(=O)c1cc(-c2ccc(NC(=O)Nc3ccc(N4CCOCC4)c(C(F)(F)F)c3)cc2)nc2cccnc12 | 77.5%
63 | O=C(N/N=C/c1ccco1)c1[nH]c2ccc(Br)cc2c1-c1ccccc1 | 29.9%
64 | O=C(CSc1nccc(=O)[nH]1)Nc1ccc(-c2nc3ccccc3[nH]2)cc1 | 115%
